Screens: PubChem, National Center for Advancing Translational Sciences (NCATS)
Shown are actives, neighbours in structure and some others; about 2.4% of the full set was active somewhere.
D2 ag-1: agonists of human D2 dopamine receptor (beta-arrestin). AID 624465. DiscoveRx PathHunter D2 beta-arrestin, luminescence, 90 min; 100% = 57 uM dopamine signal. P14416. hit rate 0.084% among 360,000. activation, % (concentration not given with the values); in the data active = activation above about 40%
Target sequence (P14416 whole entry, looked up): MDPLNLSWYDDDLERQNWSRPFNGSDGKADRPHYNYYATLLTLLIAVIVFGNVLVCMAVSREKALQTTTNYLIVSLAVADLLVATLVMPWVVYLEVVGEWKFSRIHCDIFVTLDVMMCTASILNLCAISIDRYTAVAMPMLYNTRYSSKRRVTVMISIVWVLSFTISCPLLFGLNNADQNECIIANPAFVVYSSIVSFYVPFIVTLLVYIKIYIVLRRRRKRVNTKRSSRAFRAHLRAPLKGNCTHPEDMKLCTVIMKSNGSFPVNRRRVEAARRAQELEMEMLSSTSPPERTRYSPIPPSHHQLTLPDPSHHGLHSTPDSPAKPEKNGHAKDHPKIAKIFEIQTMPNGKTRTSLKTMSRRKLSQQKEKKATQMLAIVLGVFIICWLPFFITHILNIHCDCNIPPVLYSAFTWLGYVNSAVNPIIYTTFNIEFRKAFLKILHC
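Agonist mode: compounds alone added to overnight-plated D2 PathHunter cells for 90 min at 37 C, with 57 uM final dopamine (EC100) defining full response. Beta-arrestin recruitment detected by chemiluminescent reagent, read after 1 h at ambient temperature.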
D2 antagonist: D2 dopamine receptor (human) antagonism. inhibition, % at 10 µM. P14416. HEK293 TREx D2 cells, calcium flux, dopamine EC80. hit rate 2% among 340,000. AID 485344; in the data active = inhibition above about 30%; inactive = below that, where a call was filed; also: 0% is about no effect
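Calcium mobilization kinetics were recorded at 1 s intervals in tetracycline-induced HEK293 T-REx D2 cells, first for 180 s after compound addition and then 180 s after EC80 dopamine.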
D2 PAM-1: positively modulates the human D2 dopamine receptor allosterically; P14416; HEK293 T-REx D2, calcium flux, EC20 dopamine potentiation; potentiation, % at 10 µM; hit rate 0.34% among 340,000; AID 485347;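 active = potentiation over 3 SD above the plate norm, cut at about 30% in these data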; also: 0% is about no effect
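Cells plated with tetracycline inducer and held overnight at 30 C; calcium dye loaded 30–90 min at room temperature; baseline taken, compound added and read 180 s; EC20 dopamine then added and read 180 s.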
D2 PAM-2: positive allosteric modulators of human D2 dopamine receptor; P14416; DiscoveRx D2 beta-arrestin cells, luminescence, 90 min; 100% = 57 uM dopamine signal; potentiation, % (concentration not given with the values); hit rate 0.23% among 360,000; in the data active = potentiation above about 50%
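D2 cells co-treated with compound plus 50 nM dopamine (EC20) for 90 min at 37 deg C to detect potentiation. Beta-arrestin recruitment was read as enzyme-fragment luminescence after 1 h at ambient temperature. Full response was set by 57 uM dopamine.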
D2 ag-2: agonists of human D2 dopamine receptor; HEK293 T-REx D2 cells, calcium flux agonist mode; hit rate 0.53% among 340,000; activation, % at 2 µM; P14416; AID 485358;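 active = activation over 3 SD above normal in the single-dose calcium agonist read, cut at about 30% in these data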; also: 0% is about no effect
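In this primary screen, compounds producing a positive calcium signal within 180 s of addition to tetracycline-induced, force-coupled HEK293 Trex D2 cells are flagged; cells are dye-loaded with a no-wash calcium kit beforehand.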
Starred values were filed as active, the others as inactive.

For COc1ccc(OC)c(S(=O)(=O)N2CCN(c3c(C)cccc3C)CC2)c1 the results were D2 ag-1 -4, D2 antagonist 36*, D2 PAM-1 4, D2 PAM-2 -6 and D2 ag-2 0.
CC(=O)c1c(C)oc2c1cc(NS(=O)(=O)c1ccc(Cl)c(C)c1)c1ccccc12 was read as D2 PAM-1 -16 and D2 ag-2 -2.
Screening O=C(NCCCN1CCCC1=O)c1cccc(S(=O)(=O)N2CCCCC2)c1 returned D2 ag-1 8, D2 antagonist 38*, D2 PAM-1 3, D2 PAM-2 -1 and D2 ag-2 0.
`CCOC(=O)C1CCN(C(=O)COc2ccc(S(=O)(=O)NC(C)C)cc2Cl)CC1` gave D2 ag-1 -1, D2 antagonist 7, D2 PAM-1 9, D2 PAM-2 -26 and D2 ag-2 0.
`O=C(NCc1ccccc1Cl)NC(=O)c1ccccc1` gave D2 ag-1 1, D2 antagonist 33*, D2 PAM-1 -13, D2 PAM-2 -3 and D2 ag-2 0.
For CCN(CC)CCOC(=O)c1ccc(Cl)cc1Cl the results were D2 ag-1 -1, D2 antagonist 33*, D2 PAM-1 -14, D2 PAM-2 -29 and D2 ag-2 -1.
Screening Cc1nn(Cc2ccccc2Cl)c2sc(C(=O)Nc3nccs3)cc12 returned D2 ag-1 3, D2 antagonist 38*, D2 PAM-1 -9, D2 PAM-2 8 and D2 ag-2 -2.
O=C(c1ccc2c3c(cccc13)CC2)C1CCCN(Cc2ccc(OCCO)cc2)C1 (stereo unspecified) was read as D2 ag-1 0, D2 antagonist 31*, D2 PAM-1 -32, D2 PAM-2 -5 and D2 ag-2 0.
Screening CN1CCN(S(=O)(=O)c2ccc(SCCOc3ccccc3)nc2)CC1 returned D2 ag-1 -3, D2 antagonist 9, D2 PAM-1 -2, D2 PAM-2 -8 and D2 ag-2 -1.
For COCCn1c(-c2ccc(-c3ccccc3Cl)o2)nc2c1c(=O)[nH]c(=O)n2CC(C)C the results were D2 ag-1 -2, D2 antagonist -3, D2 PAM-1 -1, D2 PAM-2 -14 and D2 ag-2 0.
Screening COc1cccc(/C=C/C(=O)OCC(=O)Nc2ccc(Cl)c(S(=O)(=O)N(C)C)c2)c1 returned D2 ag-1 -3, D2 antagonist -15, D2 PAM-1 4, D2 PAM-2 0 and D2 ag-2 2.
Screening CCCCNC(=O)C1=CC(c2ccc3c(c2)OCO3)=NS(=O)(=O)N1C returned D2 PAM-1 -6.
`Cc1ccc2ncc3c(-c4ccccc4)nn(CC(=O)NC4CCCCC4)c3c2c1` gave D2 PAM-1 -3 and D2 ag-2 0.
For S=C(NCCc1ccccc1)N1CCn2cccc2C1c1cccnc1 (stereo unspecified) the results were D2 ag-1 -3, D2 antagonist 37*, D2 PAM-1 -17, D2 PAM-2 -19 and D2 ag-2 0.
CC(Sc1nnc(-c2ccccc2F)n1C1CC1)C(=O)N1CCCC1 (stereo unspecified) was read as D2 ag-1 -3, D2 antagonist -7, D2 PAM-1 6, D2 PAM-2 -2 and D2 ag-2 0.
For COCCN(C(=O)CNC(=O)c1ccco1)C(C(=O)NC1CCCC1)c1ccccc1F (stereo unspecified) the results were D2 ag-1 2, D2 antagonist -16, D2 PAM-1 12, D2 PAM-2 -2 and D2 ag-2 1.
For O=C(CN1CCOCC1)N1CCN(c2ccc([N+](=O)[O-])cc2)CC1 the results were D2 ag-1 -6, D2 antagonist 83*, D2 PAM-1 -14, D2 PAM-2 -10 and D2 ag-2 0.
Screening O=c1c(N2CCCCC2)csc2ccc(F)cc12 returned D2 PAM-1 6 and D2 ag-2 0.
`O=C(Nc1nnc(-c2ccccc2Cl)o1)c1nc2ccccc2s1` gave D2 ag-1 -3, D2 antagonist 8, D2 PAM-1 -17, D2 PAM-2 -7 and D2 ag-2 39*.
Screening CC1CCN(Cc2c(C(=O)N/N=C/c3cccc(Cl)c3)nnn2-c2nonc2N)CC1 returned D2 ag-1 1, D2 antagonist -8, D2 PAM-1 38*, D2 PAM-2 -13 and D2 ag-2 0.
`O=C(COC(=O)COc1ccccc1)NC12CC3CC(CC(C3)C1)C2` gave D2 ag-1 -2, D2 antagonist 34*, D2 PAM-1 19, D2 PAM-2 -4 and D2 ag-2 0.
Screening COCCNC(=O)c1c[nH]c2ccc(S(=O)(=O)N3CCOCC3)cc2c1=O returned D2 ag-1 -2, D2 antagonist 46*, D2 PAM-1 -8, D2 PAM-2 -4 and D2 ag-2 1.
Screening Oc1ccccc1N1CCN(c2ncnc3scc(-c4ccc(F)cc4)c23)CC1 returned D2 ag-1 2 and D2 PAM-2 2.
For COc1ccc2c(c1)C=C(CN1CCC(CO)(CCc3ccccc3)CC1)CO2 the results were D2 ag-1 -1, D2 antagonist 31*, D2 PAM-1 -24, D2 PAM-2 -18 and D2 ag-2 1.
Cc1ccc(C)c(S(=O)(=O)c2nnn3c2nc(Nc2ccc(F)c(Cl)c2)c2sccc23)c1 was read as D2 PAM-1 2 and D2 ag-2 0.
`CCOC(=O)N1CCN(C(=O)CSc2nnc(Cc3ccccc3)o2)CC1` gave D2 ag-1 -2, D2 antagonist -1, D2 PAM-1 31*, D2 PAM-2 3 and D2 ag-2 1.
Cc1ccc(-c2c(C(=O)N/N=C/c3ccsc3)nnn2-c2nonc2N)cc1 was read as D2 ag-1 -4, D2 antagonist 35*, D2 PAM-1 21, D2 PAM-2 -1 and D2 ag-2 19.
Screening COc1cccc(CNC(=O)CNS(=O)(=O)c2ccc3nc(C)sc3c2)c1 returned D2 PAM-1 -6 and D2 ag-2 1.
`Cc1ccc2nc(NCCC(=O)O)nc(-c3ccccc3)c2c1` gave D2 ag-1 -3, D2 antagonist -7, D2 PAM-1 31*, D2 PAM-2 -1 and D2 ag-2 4.
Cc1nc(-c2ccc(C)c(S(=O)(=O)N3CCC(C(=O)NCc4ccc(F)cc4)CC3)c2)no1 was read as D2 PAM-1 14 and D2 ag-2 0.
Cc1cc(C)c(CSc2nnc(C)n3c2cc2occc23)c(C)c1 was read as D2 PAM-1 1 and D2 ag-2 0.
For CC(C)c1ccc(NC(=O)CSC2=Nc3ccccc3C3=NC(CCC(=O)NCc4cccs4)C(=O)N23)cc1 (stereo unspecified) the results were D2 ag-2 0.
For COc1cc(/C=C(/C(=O)O)c2ccc(-c3ccccc3)cc2)cc(OC)c1OC the results were D2 ag-1 8, D2 antagonist -17, D2 PAM-1 30*, D2 PAM-2 5 and D2 ag-2 -1.
Screening CC1CCN(CCn2c(=S)[nH]c3ccccc3c2=O)CC1 returned D2 ag-1 5, D2 antagonist 31*, D2 PAM-1 -12, D2 PAM-2 -25 and D2 ag-2 0.
`COC(=O)C1=CO[C@@H](C)[C@H]2CN3CCc4c([nH]c5ccccc45)[C@@H]3C[C@H]12` gave D2 ag-1 -7, D2 antagonist 71*, D2 PAM-1 -23, D2 PAM-2 -37 and D2 ag-2 0.
